Data: ChEMBL document CHEMBL2218924, “A broad activity screen in support of a chemogenomic map for kinase signalling research and drug discovery” (Biochem J, 2013)

Assays:
[1] = biological target: T1, Ephrin type-A receptor 3 (Homo sapiens) (UniProt P29320); conditions: at 10 µM
T1 sequence (whole entry): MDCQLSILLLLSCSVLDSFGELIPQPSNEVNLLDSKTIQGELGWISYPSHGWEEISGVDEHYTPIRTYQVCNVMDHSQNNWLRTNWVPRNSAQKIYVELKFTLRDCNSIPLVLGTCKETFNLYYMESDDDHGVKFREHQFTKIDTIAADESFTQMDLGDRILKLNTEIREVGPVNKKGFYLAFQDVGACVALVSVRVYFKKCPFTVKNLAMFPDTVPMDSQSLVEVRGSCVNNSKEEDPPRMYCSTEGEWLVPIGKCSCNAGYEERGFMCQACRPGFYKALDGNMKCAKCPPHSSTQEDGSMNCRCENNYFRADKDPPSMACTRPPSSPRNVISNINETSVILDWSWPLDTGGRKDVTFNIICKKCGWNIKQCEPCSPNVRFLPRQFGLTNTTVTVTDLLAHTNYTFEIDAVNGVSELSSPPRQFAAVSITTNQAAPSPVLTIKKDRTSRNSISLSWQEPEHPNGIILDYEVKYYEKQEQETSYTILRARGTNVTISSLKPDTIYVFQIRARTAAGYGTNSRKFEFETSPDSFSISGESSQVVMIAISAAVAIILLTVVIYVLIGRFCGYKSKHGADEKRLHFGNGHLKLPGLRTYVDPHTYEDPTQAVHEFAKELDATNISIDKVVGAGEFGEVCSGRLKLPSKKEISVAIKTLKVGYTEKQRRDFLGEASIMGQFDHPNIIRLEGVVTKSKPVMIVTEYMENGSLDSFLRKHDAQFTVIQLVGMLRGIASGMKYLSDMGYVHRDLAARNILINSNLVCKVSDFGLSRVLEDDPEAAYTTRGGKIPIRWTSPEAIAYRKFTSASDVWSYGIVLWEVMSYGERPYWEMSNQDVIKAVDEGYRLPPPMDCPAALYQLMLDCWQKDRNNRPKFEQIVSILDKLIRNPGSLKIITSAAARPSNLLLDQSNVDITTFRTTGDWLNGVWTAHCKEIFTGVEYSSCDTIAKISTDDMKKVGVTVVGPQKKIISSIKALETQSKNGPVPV

[2] = biological target: Ephrin type-A receptor 4 (Homo sapiens) (UniProt P54764); conditions: at 1 µM
[3] = biological target: Ephrin type-A receptor 4 (Homo sapiens) (UniProt P54764); conditions: at 10 µM
[4] = biological target: Ephrin type-A receptor 5 (Homo sapiens) (UniProt P54756); conditions: at 1 µM
[5] = biological target: Ephrin type-A receptor 5 (Homo sapiens) (UniProt P54756); conditions: at 10 µM
[6] = biological target: Ephrin type-A receptor 7 (Homo sapiens) (UniProt Q15375); conditions: at 1 µM
[7] = biological target: Ephrin type-A receptor 7 (Homo sapiens) (UniProt Q15375); conditions: at 10 µM
[8] = biological target: T2, Ephrin type-A receptor 8 (Homo sapiens) (UniProt P29322); conditions: at 1 µM
T2 sequence (whole entry): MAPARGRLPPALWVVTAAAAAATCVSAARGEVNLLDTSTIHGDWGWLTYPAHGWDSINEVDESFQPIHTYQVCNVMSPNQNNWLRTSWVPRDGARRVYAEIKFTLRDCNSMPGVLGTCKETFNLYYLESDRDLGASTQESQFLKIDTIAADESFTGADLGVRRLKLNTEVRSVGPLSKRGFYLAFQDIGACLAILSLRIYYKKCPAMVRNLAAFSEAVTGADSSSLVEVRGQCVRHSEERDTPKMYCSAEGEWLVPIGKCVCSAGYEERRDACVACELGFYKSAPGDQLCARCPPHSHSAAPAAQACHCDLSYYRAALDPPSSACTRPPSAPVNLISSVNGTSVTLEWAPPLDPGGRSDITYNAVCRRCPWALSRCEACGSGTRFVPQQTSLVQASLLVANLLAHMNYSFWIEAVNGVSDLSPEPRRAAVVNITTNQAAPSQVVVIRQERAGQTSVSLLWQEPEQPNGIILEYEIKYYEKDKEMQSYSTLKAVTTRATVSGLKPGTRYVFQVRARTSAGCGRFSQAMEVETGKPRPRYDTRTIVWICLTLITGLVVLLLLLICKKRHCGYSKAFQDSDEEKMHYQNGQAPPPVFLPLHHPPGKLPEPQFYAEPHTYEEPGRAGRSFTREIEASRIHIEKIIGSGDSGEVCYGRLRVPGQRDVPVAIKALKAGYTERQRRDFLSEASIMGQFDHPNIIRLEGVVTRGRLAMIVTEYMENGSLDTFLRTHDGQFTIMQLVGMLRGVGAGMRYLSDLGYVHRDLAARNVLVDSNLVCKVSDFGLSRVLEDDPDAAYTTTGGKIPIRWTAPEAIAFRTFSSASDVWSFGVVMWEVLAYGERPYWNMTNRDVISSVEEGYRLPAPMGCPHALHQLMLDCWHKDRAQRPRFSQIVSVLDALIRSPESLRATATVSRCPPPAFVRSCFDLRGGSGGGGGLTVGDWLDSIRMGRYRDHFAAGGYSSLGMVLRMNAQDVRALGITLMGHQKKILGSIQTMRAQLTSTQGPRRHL

[9] = biological target: T2, Ephrin type-A receptor 8 (Homo sapiens); conditions: at 10 µM
[10] = biological target: T3, Ephrin type-B receptor 2 (Homo sapiens) (UniProt P29323); conditions: at 1 µM
T3 sequence (whole entry): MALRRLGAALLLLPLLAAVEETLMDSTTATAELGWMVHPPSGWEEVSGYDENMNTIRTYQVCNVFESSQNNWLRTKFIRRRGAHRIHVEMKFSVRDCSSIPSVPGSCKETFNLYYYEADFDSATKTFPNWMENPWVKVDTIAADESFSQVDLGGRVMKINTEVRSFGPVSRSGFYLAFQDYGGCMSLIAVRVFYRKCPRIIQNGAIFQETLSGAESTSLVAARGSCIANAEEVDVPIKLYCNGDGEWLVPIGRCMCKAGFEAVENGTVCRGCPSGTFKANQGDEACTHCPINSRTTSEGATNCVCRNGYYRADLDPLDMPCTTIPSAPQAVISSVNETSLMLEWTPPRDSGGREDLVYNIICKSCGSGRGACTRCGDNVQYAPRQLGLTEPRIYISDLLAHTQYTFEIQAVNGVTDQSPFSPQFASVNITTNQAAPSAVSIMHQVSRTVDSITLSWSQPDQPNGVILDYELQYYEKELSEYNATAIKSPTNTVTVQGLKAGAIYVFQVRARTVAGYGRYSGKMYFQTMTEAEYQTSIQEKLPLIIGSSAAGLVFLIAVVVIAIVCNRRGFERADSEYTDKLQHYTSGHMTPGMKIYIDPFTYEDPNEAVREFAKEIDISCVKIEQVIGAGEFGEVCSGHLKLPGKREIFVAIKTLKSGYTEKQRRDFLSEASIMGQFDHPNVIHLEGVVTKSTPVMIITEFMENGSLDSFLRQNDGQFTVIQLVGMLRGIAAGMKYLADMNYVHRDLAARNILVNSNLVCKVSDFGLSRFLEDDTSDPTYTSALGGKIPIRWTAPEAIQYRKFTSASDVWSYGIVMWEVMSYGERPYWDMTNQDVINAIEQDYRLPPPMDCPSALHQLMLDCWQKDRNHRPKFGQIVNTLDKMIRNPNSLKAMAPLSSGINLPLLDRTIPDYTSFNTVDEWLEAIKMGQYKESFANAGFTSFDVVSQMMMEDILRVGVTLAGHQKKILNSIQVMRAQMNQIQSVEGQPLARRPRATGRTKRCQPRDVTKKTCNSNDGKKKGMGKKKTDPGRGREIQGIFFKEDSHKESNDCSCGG

[11] = biological target: T3, Ephrin type-B receptor 2 (Homo sapiens); conditions: at 10 µM
[12] = biological target: T4, Ephrin type-B receptor 3 (Homo sapiens) (UniProt P54753); conditions: at 1 µM
T4 sequence (whole entry): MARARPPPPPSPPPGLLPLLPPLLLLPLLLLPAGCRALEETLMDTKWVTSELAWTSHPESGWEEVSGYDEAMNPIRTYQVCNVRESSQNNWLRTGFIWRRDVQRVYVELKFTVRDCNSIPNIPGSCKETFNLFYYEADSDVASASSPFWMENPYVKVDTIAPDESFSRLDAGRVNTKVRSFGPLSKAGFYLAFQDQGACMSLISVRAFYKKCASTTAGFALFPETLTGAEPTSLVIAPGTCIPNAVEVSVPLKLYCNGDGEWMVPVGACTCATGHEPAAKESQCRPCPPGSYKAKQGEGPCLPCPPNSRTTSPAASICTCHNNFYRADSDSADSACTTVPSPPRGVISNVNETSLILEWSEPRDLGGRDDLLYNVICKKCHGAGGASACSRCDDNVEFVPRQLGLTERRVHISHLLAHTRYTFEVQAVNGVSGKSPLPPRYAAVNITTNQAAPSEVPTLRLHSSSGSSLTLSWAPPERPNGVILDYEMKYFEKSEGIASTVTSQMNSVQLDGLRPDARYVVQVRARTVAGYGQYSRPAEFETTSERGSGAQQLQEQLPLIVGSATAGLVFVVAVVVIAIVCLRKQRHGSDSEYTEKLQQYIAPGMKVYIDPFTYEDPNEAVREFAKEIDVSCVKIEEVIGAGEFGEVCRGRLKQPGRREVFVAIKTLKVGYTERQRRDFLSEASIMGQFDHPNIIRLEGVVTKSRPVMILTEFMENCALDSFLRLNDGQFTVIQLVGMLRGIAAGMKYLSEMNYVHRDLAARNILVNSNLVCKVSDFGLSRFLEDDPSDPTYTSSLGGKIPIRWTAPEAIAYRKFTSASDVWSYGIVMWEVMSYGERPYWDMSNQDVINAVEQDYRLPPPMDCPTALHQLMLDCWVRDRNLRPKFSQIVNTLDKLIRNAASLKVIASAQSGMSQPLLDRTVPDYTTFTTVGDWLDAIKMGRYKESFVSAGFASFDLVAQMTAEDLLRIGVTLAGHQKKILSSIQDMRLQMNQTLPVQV

[13] = biological target: T4, Ephrin type-B receptor 3 (Homo sapiens); conditions: at 10 µM
[14] = biological target: T5, Ephrin type-B receptor 4 (Homo sapiens) (UniProt P54760); conditions: at 1 µM
T5 sequence (whole entry): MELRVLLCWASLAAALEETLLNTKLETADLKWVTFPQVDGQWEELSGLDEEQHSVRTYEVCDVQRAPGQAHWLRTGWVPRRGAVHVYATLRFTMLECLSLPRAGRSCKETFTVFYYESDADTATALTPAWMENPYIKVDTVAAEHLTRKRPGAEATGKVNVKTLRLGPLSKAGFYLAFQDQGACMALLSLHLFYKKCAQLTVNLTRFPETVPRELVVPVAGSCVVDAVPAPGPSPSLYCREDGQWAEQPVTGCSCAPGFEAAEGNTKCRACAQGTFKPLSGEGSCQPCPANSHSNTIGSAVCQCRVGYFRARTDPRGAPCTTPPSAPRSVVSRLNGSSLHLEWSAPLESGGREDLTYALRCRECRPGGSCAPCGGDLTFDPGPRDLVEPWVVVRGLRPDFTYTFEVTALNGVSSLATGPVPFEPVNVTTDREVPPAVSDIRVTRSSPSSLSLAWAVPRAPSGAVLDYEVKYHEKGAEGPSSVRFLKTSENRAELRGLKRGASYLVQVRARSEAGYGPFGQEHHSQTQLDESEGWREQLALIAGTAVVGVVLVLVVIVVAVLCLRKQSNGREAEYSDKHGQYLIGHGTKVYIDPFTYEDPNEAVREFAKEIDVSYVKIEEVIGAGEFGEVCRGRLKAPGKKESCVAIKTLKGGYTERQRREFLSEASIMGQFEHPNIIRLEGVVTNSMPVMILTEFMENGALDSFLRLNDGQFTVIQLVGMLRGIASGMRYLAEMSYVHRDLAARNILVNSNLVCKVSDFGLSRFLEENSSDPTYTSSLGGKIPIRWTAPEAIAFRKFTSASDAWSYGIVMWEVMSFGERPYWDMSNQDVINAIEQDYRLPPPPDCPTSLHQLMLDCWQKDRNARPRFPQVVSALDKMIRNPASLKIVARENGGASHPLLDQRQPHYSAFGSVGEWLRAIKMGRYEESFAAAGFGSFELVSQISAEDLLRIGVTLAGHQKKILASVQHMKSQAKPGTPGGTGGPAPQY

[15] = biological target: T5, Ephrin type-B receptor 4 (Homo sapiens); conditions: at 10 µM
[16] = biological target: Receptor tyrosine-protein kinase erbB-4 (Homo sapiens) (UniProt Q15303); conditions: at 1 µM
[17] = biological target: Focal adhesion kinase 1 (Homo sapiens) (UniProt Q05397); conditions: at 1 µM
Focal adhesion kinase 1 (Homo sapiens), sequence (Q05397 2-1052 limits assumed): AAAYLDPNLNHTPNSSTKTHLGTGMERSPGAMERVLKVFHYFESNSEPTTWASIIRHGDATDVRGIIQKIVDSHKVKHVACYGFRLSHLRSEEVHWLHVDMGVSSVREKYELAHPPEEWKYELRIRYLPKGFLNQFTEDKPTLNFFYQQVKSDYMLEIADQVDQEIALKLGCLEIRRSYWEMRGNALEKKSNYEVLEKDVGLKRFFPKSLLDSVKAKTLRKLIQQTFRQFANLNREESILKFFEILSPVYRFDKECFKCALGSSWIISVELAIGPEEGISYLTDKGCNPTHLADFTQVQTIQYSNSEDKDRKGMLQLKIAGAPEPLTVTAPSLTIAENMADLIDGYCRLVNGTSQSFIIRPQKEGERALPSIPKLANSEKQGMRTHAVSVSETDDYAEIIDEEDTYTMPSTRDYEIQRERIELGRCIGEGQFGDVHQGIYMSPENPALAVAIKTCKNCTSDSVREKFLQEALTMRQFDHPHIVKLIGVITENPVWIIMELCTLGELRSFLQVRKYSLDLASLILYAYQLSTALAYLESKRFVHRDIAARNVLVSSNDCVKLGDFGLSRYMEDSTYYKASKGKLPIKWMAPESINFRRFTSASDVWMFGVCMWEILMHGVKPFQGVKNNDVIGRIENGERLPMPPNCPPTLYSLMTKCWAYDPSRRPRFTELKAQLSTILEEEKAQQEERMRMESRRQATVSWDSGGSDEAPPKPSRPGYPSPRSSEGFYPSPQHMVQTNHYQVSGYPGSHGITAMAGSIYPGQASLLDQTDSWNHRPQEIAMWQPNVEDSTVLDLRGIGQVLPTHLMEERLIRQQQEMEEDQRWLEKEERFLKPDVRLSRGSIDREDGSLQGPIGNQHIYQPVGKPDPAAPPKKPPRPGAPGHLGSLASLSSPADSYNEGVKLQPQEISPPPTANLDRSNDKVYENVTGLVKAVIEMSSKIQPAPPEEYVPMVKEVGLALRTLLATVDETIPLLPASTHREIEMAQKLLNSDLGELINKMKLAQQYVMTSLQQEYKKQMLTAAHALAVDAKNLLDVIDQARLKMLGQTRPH

Ephrin type-A receptor 7 (Homo sapiens), sequence (Q15375 28-998 limits assumed): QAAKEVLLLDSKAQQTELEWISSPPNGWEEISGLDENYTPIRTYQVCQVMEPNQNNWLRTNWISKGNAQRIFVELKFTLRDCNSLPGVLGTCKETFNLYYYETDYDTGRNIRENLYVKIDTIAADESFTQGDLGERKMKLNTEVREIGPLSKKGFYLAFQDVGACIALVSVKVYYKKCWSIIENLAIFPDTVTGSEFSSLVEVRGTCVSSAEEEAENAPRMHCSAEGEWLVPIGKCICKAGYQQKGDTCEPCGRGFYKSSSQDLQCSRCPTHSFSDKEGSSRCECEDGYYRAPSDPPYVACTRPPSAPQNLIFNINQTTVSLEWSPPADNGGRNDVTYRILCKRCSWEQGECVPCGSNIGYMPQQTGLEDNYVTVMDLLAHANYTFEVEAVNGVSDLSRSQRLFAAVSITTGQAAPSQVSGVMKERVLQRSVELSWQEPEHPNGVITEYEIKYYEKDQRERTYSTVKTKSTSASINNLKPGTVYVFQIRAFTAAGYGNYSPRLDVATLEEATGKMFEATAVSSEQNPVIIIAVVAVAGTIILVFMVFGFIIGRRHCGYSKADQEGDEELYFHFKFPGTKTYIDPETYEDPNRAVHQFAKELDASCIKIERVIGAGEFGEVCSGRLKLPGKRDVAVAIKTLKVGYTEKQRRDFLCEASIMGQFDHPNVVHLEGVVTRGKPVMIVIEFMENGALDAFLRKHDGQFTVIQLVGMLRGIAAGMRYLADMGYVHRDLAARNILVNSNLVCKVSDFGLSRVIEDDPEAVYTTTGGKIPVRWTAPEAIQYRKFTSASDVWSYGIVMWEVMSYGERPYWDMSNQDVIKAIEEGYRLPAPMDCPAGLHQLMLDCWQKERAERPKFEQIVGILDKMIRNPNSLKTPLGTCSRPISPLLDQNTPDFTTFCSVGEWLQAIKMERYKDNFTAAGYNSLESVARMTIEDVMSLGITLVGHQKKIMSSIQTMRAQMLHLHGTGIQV
Ephrin type-A receptor 4 (Homo sapiens), sequence (P54764 whole entry): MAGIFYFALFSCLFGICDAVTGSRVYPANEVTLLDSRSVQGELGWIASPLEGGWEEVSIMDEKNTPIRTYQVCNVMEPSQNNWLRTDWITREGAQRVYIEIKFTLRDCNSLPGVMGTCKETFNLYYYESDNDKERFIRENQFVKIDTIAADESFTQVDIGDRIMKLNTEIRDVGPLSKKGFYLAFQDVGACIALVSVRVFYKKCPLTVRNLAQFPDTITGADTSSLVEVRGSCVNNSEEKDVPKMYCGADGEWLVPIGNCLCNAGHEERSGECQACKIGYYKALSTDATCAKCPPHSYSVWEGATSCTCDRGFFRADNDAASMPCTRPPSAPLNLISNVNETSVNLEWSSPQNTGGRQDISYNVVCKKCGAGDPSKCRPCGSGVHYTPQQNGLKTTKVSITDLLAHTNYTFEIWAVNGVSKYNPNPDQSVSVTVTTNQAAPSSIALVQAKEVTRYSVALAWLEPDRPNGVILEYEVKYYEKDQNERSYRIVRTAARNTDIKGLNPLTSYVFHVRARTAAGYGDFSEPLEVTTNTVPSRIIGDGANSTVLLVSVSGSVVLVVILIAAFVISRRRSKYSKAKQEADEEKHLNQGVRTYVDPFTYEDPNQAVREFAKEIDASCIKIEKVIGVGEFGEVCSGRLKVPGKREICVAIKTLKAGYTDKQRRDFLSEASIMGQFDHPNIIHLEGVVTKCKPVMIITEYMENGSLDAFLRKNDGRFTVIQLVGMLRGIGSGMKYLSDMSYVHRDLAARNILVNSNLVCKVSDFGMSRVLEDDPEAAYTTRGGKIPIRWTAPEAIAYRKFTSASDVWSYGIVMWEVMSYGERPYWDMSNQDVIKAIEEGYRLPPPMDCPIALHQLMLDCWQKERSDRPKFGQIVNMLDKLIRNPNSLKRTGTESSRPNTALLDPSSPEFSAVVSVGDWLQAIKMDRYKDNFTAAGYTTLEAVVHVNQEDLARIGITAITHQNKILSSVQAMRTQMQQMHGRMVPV
Ephrin type-A receptor 5 (Homo sapiens), sequence (P54756 whole entry): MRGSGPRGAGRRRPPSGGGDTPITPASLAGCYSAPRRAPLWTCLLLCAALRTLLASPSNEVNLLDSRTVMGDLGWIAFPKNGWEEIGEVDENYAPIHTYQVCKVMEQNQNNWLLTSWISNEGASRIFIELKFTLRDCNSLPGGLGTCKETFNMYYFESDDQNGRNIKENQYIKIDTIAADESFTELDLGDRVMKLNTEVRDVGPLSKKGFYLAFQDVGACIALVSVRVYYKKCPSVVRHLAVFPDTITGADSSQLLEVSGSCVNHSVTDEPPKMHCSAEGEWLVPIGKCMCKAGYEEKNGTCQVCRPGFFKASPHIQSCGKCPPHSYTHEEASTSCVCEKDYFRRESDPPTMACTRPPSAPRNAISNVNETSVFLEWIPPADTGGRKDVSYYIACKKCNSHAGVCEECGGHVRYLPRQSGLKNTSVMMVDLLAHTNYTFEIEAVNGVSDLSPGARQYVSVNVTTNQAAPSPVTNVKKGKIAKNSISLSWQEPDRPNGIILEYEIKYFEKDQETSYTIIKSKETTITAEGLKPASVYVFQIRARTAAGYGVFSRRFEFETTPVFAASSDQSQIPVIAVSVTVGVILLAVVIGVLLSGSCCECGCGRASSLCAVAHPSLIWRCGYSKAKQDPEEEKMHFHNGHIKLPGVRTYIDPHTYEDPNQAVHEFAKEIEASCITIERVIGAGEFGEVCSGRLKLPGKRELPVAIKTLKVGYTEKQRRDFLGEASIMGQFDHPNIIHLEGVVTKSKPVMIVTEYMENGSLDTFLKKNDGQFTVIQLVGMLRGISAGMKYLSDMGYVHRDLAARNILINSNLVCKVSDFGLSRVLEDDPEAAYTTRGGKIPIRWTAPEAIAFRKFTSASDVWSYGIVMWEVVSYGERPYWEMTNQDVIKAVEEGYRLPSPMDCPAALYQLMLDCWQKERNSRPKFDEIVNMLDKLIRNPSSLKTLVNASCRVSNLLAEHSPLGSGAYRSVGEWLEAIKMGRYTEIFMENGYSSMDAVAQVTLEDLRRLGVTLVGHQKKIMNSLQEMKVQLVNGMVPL

CO[C@@H]1[C@H](N(C)C(=O)c2ccccc2)C[C@H]2O[C@]1(C)n1c3ccccc3c3c4c(c5c6ccccc6n2c5c31)C(=O)NC4
residual activity [1]: 99%
residual activity [2]: 103%
residual activity [3]: 90%
residual activity [4]: 97%
residual activity [5]: 86%
residual activity [6]: 94%
residual activity [7]: 70%
residual activity [8]: 94%
residual activity [9]: 97%
residual activity [10]: 111%
residual activity [11]: 222%
residual activity [12]: 119% (inactive)
residual activity [13]: 130%
residual activity [14]: 107%
residual activity [15]: 372%
residual activity [16]: 67%
residual activity [17]: 90%
